The record followed here is PubChem BioAssay (EPA / NIEHS).

Structures are written as SMILES. The source made the active and inactive calls. The calls were made as follows: active = hit-call score of the fitted dose curve at least 0.9, where 1 is the maximum; inactive = score below 0.9.

In one experiment the target is Signal transducer and activator of transcription 3 (Homo sapiens) (UniProt P40763). Briefly: ATG_STAT3_CIS: Attagene CIS-FACTORIAL HepG2 Assay for human Signal Transducer and Activator of Transcription 3 (STAT3) (AID 2282963). Conditions: HepG2, Attagene cis-factorial STAT3 reporter transcription; actives raise or lower the signal. The method in brief: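 HepG2 cells transiently transfected with cis-element-driven multiple reporter transcription units; after 24 h chemical exposure, reporter mRNA measured by RT-PCR, 6-FAM primer-extension labelling, HpaI digestion and capillary electrophoresis. Bidirectional fitting versus DMSO baseline.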
Chain of Signal transducer and activator of transcription 3 (Homo sapiens) (P40763 whole entry, looked up): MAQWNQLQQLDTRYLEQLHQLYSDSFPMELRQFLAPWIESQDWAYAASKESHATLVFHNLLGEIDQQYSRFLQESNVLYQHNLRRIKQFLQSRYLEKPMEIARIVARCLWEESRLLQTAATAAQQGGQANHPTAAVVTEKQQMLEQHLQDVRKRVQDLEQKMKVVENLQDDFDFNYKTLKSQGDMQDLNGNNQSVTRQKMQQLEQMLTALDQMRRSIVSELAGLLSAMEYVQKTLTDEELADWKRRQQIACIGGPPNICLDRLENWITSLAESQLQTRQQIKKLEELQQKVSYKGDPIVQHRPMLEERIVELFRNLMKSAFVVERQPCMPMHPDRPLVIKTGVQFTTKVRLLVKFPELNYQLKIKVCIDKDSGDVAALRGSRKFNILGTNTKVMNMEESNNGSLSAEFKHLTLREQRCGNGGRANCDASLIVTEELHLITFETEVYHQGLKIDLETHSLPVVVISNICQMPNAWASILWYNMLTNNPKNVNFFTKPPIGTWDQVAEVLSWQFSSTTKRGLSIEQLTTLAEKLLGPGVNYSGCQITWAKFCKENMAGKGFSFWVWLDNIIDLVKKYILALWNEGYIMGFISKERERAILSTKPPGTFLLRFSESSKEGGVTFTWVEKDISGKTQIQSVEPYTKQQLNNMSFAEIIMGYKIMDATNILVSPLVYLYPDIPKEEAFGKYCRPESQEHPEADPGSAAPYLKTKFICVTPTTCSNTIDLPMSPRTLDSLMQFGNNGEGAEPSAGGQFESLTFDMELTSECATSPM
As for `C=CC(=O)NC(C)(C)CS(=O)(=O)O`, the compound was called inactive.

Consider `O=C1CCCC(=O)O1`, for which the compound was called inactive.

Turning to `Cc1c(C)c([N+](=O)[O-])c(C(C)(C)C)c([N+](=O)[O-])c1C`, the result was inactive.

Turning to `CCOc1ccc(N)c([N+](=O)[O-])c1`, the call was inactive.

Turning to `CCOC(=O)Cc1cccc2ccccc12`, the compound was classed as inactive.

As to `COC=O`, the result was inactive.

Take `C[C@]12C=CC(=O)C=C1CC[C@@H]1[C@@H]2[C@@H](O)C[C@@]2(C)[C@H]1CC[C@]2(O)C(=O)CO`: the result was inactive.

Consider `CCC(C)OC(=O)c1ccc(O)cc1` (centres undefined), for which the call was inactive.

Regarding `CC1=CC[C@H]2C[C@@H]1C2(C)C`, the compound was classed as inactive.

On to `N#[N+]c1ccc2c(S(=O)(=O)[O-])cccc2c1O`, for which the call was inactive.

For `Cc1cc(C)c(C)c(O)c1`, the compound was classed as inactive.

As for `CCCCCCC1(C)CCC(=O)O1` (centres undefined), the outcome was inactive.

As for `Cc1cccc(C(=O)O)c1`, the result was inactive.

`C=CC(C)(CCC=C(C)C)OC(=O)CC(C)C` (centres undefined): the compound was classed as inactive.

In the case of `CC/C=C\CCOC(=O)CCCCC`, the compound was called inactive.

For the compound `O=S1(=O)OC(c2ccc(O)cc2)(c2ccc(O)cc2)c2ccccc21`, the call was inactive.

In the case of `O=C1C(N(CO)C(=O)NCO)N(CO)C(=O)N1CO` (centres undefined), the outcome was inactive.

For the compound `CC(CC=O)c1ccccc1` (centres undefined), the compound was classed as inactive.

`CC(C)CCCC(C)CC=O` (centres undefined): the outcome was inactive.

For the compound `CCO[Si](CCCN=C=O)(OCC)OCC`, the call was inactive.

Turning to `O=S(=O)(Oc1ccc(Cl)cc1Cl)c1ccccc1`, the result was inactive.

Regarding `Cc1ccc(C(C)(C)C)cc1`, the outcome was inactive.

Regarding `ON(Cc1ccccc1)Cc1ccccc1`, the call was inactive.

With `CC1=CC[C@H](C(C)C)C=C1`, the call was inactive.

Take `CC(C)=CCC[C@H](C)CCO`: the result was inactive.

With `COC(=O)c1c(C)cc(O)c(C)c1O`, the outcome was inactive.

For the compound `CCC(C)(C)C1CCCCC1OC(C)=O` (centres undefined), the compound was classed as inactive.

For `N#CCc1ccc(Cl)cc1Cl`, the result was inactive.

As to `O=CN1CCCCC1`, the call was inactive.

Take `CCN(CC#N)c1cccc(C)c1`: the compound was classed as inactive.

In the case of `CC(=O)OCc1ccco1`, the outcome was inactive.

In the case of `CC(C)(C)C(=O)CCc1ccc(Cl)cc1`, the call was inactive.

`COC(=O)/C=C\C(=O)O`: the compound was classed as inactive.

On to `C1=Cc2ccccc2C1`, for which the call was inactive.

Take `CCCCC/C=C\C/C=C\CCCCCCCC(=O)OC`: the result was inactive.

`O=C1CCC(=O)N1Cl`: the outcome was inactive.

For `C=C(C)[C@H]1CC=C(C)CC1`, the call was inactive.

In the case of `N[C@H]1C(O)O[C@H](CO)[C@H](O)[C@@H]1O` (some centres undefined), the result was inactive.

System in a further experiment: not listed separately
As to the kind of experiment: ATG_TA_CIS: Attagene CIS-FACTORIAL HepG2 Assay for human TA Basal Promoter (AID 2282964). To be noted: HepG2 Attagene CIS-factorial TA basal promoter reporter; actives raise or lower the signal. The method in brief: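 Cis-factorial format in HepG2: reporters report endogenous factors, not chimeric Gal4 fusions. After 24 h treatment, reporter transcripts were measured by RT-PCR-capillary electrophoresis fluorescence, analysed bidirectionally versus DMSO.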
On to `C=CC(=O)NC(C)(C)CS(=O)(=O)O`, for which the compound was called inactive.

Consider `O=C1CCCC(=O)O1`, for which the result was inactive.

Consider `Cc1c(C)c([N+](=O)[O-])c(C(C)(C)C)c([N+](=O)[O-])c1C`, for which the outcome was inactive.

Take `CCOc1ccc(N)c([N+](=O)[O-])c1`: the compound was called inactive.

For `CCOC(=O)Cc1cccc2ccccc12`, the call was inactive.

For `COC=O`, the compound was classed as inactive.

Turning to `C[C@]12C=CC(=O)C=C1CC[C@@H]1[C@@H]2[C@@H](O)C[C@@]2(C)[C@H]1CC[C@]2(O)C(=O)CO`, the call was inactive.

On to `CCC(C)OC(=O)c1ccc(O)cc1` (centres undefined), for which the outcome was inactive.

Take `CC1=CC[C@H]2C[C@@H]1C2(C)C`: the result was inactive.

As for `N#[N+]c1ccc2c(S(=O)(=O)[O-])cccc2c1O`, the compound was classed as inactive.

Regarding `Cc1cc(C)c(C)c(O)c1`, the result was inactive.

For `CCCCCCC1(C)CCC(=O)O1` (centres undefined), the compound was called inactive.

As to `Cc1cccc(C(=O)O)c1`, the result was inactive.

For `C=CC(C)(CCC=C(C)C)OC(=O)CC(C)C` (centres undefined), the outcome was inactive.

As to `CC/C=C\CCOC(=O)CCCCC`, the call was inactive.

`O=S1(=O)OC(c2ccc(O)cc2)(c2ccc(O)cc2)c2ccccc21`: the outcome was inactive.

For `O=C1C(N(CO)C(=O)NCO)N(CO)C(=O)N1CO` (centres undefined), the call was inactive.

For `CC(CC=O)c1ccccc1` (centres undefined), the call was inactive.

On to `CC(C)CCCC(C)CC=O` (centres undefined), for which the compound was classed as inactive.

Regarding `CCN(Cc1cccc(S(=O)(=O)O)c1)c1ccc(C(=C2C=CC(=[N+](CC)Cc3cccc(S(=O)(=O)[O-])c3)C=C2)c2ccccc2)cc1`, the call was inactive.

As for `CCO[Si](CCCN=C=O)(OCC)OCC`, the compound was called inactive.

Regarding `O=S(=O)(Oc1ccc(Cl)cc1Cl)c1ccccc1`, the compound was called inactive.

Turning to `Cc1ccc(C(C)(C)C)cc1`, the compound was classed as inactive.

As to `ON(Cc1ccccc1)Cc1ccccc1`, the call was inactive.

Take `CC1=CC[C@H](C(C)C)C=C1`: the result was inactive.

Consider `CC(C)=CCC[C@H](C)CCO`, for which the compound was classed as inactive.

For the compound `COC(=O)c1c(C)cc(O)c(C)c1O`, the result was inactive.

With `N#CCc1ccc(Cl)cc1Cl`, the result was inactive.

With `O=CN1CCCCC1`, the outcome was inactive.

Take `CCN(CC#N)c1cccc(C)c1`: the call was inactive.

As for `CC(=O)OCc1ccco1`, the compound was called inactive.

With `CC(C)(C)C(=O)CCc1ccc(Cl)cc1`, the call was inactive.

For `NC(=O)OCC(COC(N)=O)c1ccccc1`, the result was inactive.

As to `COC(=O)/C=C\C(=O)O`, the compound was classed as inactive.

Turning to `C1=Cc2ccccc2C1`, the outcome was inactive.

Regarding `CCCCC/C=C\C/C=C\CCCCCCCC(=O)OC`, the AC50 was 100 µM (active).

For orientation: AC50 means the concentration giving half of the maximal activity seen.
